“And” between values parts separate entries of the source, which are not always exact repeats. Equal values may be shown once. The whole screen tested about 5,500 compounds, of which about 2,000 (36%) were called active. Inconclusive results (about 18%) are left out. Rule as the data show it: active = normalized growth mostly below about 0.91 (no sharp cut-off); inconclusive = no clear call, values can overlap the other calls; inactive = mostly above about 0.92. This is one part of the list.
Experiment: chemical genetic growth profiling, strain panel (AID 1159580);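 also: tested at 20 µM; growth read once vehicle control cultures reached saturation at 30 °C; 1 = growth at the plate median or of vehicle wells; lower values mean less growth of the strain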
Details: S. cerevisiae deletion strains, growth OD

Measured: normalized growth

C[C@]12CCC3C(CC[C@]4(O)C[C@@H](O)CC[C@]34C=O)[C@@]1(O)CCC2C1=CC(=O)OC1 (stereo not given in full)
active: locus YER015W, strain faa2, active compounds read low 0.922
inactive: locus YAL021C, strain ccr4, active compounds read low 0.92 | locus YAL026C, strain drs2, active compounds read low 0.983 | locus YAL030W, strain snc1, active compounds read low 0.975 | locus YBL061C, strain skt5, active compounds read low 0.979 | locus YBR009C, strain hhf1, active compounds read low 0.967 | locus YBR021W, strain FUR4, active compounds read low 1 | locus YBR023C, strain chs3, active compounds read low 0.98 | locus YBR171W, strain sec66, active compounds read low 0.986 | locus YBR229C, strain ROT2, active compounds read low 0.94 | locus YBR231C, strain swc5, active compounds read low 0.995 | locus YBR279W, strain paf1, active compounds read low 0.986 | locus YCL011C, strain gbp2, active compounds read low 0.943 | locus YCL016C, strain dcc1, active compounds read low 0.958 | locus YCL029C, strain bik1, active compounds read low 0.962 | locus YCL069W, strain vba3, active compounds read low 0.981 | locus YCR088W, strain abp1, active compounds read low 0.988 | locus YDL005C, strain med2, active compounds read low 0.969 | locus YDL035C, strain GPR1, active compounds read low 0.964 | locus YDL040C, strain nat1, active compounds read low 0.992 | locus YDL074C, strain BRE1, active compounds read low 1.01 | locus YDL101C, strain DUN1, active compounds read low 0.987 | locus YDL185W, strain tfp1, active compounds read low 0.962 | locus YDL192W, strain arf1, active compounds read low 0.976 | locus YDR001C, strain nth1, active compounds read low 0.967 | locus YDR069C, strain doa4, active compounds read low 0.986 | locus YDR101C, strain arx1, active compounds read low 0.97 | locus YDR137W, strain rgp1, active compounds read low 0.971 | locus YDR159W, strain sac3, active compounds read low 1.05 | locus YDR162C, strain NBP2, active compounds read low 0.975 | locus YDR195W, strain ref2 1.01 | locus YDR297W, strain sur2, active compounds read low 0.994 | locus YDR318W, strain mcm21, active compounds read low 0.98 | locus YDR334W, strain swr1, active compounds read low 0.978 | locus YDR335W, strain msn5, active compounds read low 0.989 | locus YDR388W, active compounds read low 0.982 | locus YDR392W, strain spt3, active compounds read low 0.889 | locus YDR502C, strain sam2, active compounds read low 0.99 | locus YEL003W, strain gim4, active compounds read low 0.991 | locus YEL037C, strain rad23, active compounds read low 0.979 | locus YEL061C, strain CIN8 (second series), active compounds read low 0.984 | locus YEL061C, strain CIN8, active compounds read low 0.986 | locus YER016W, strain bim1, active compounds read low 0.991 | locus YER110C, active compounds read low 0.98 | locus YER111C, strain swi4, active compounds read low 1.02 | locus YER155C, strain BEM2 (second series), active compounds read low 1.06 | locus YER155C, strain BEM2, active compounds read low 0.994 | locus YER167W, strain BCK2, active compounds read low 0.984 | locus YFR010W, strain ubp6, active compounds read low 0.982 | locus YGL078C, strain dbp3, active compounds read low 0.996 | locus YGL086W, strain mad1, active compounds read low 0.992 | locus YGL167C, strain pmr1, active compounds read low 0.965 | locus YGL173C, strain kem1, active compounds read low 0.994 | locus YGL227W, strain vid30, active compounds read low 0.998 | locus YGL240W, strain doc1, active compounds read low 1.03 | locus YGL248W, strain PDE1, active compounds read low 1 | locus YGL253W, strain hxk2, active compounds read low 0.985 | locus YGR135W, strain pre9, active compounds read low 0.975 | locus YGR229C, strain SMI1, active compounds read low 0.991 | locus YGR252W, strain gcn5, active compounds read low 0.988 | locus YHR013C, strain ard1, active compounds read low 0.953 | locus YHR027C, strain rpn1, active compounds read low 0.973 | locus YHR030C, strain SLT2, active compounds read low 0.991 and 0.995 | locus YHR079C, strain IRE1 (second series), active compounds read low 0.98 | locus YHR079C, strain IRE1, active compounds read low 0.988 | locus YHR094C, strain hxt1, active compounds read low 0.976 | locus YHR129C, strain ARP1, active compounds read low 0.989 | locus YHR142W, strain chs7, active compounds read low 0.971 | locus YHR200W, strain rpn10, active compounds read low 0.964 | locus YIL066C, strain RNR3, active compounds read low 0.95 | locus YIL073C, strain SPO22, active compounds read low 0.958 | locus YIL125W, strain kgd1, active compounds read low 0.969 | locus YIR030C, strain dcg1, active compounds read low 0.975 | locus YJL092W, strain hpr5, active compounds read low 0.97 | locus YJL095W, strain BCK1 (second series), active compounds read low 0.98 | locus YJL095W, strain BCK1, active compounds read low 1.05 and 1.01 | locus YJL115W, strain asf1, active compounds read low 0.968 | locus YJL129C, strain trk1, active compounds read low 0.999 | locus YJL134W, strain LCB3, active compounds read low 0.98 | locus YJL154C, strain vps35, active compounds read low 0.984 | locus YJL164C, strain tpk1, active compounds read low 0.933 | locus YJL166W, strain qcr8, active compounds read low 1 | locus YJL168C, strain set2, active compounds read low 0.982 | locus YJL187C, strain SWE1 (second series), active compounds read low 1.01 | locus YJR043C, strain POL32, active compounds read low 0.964
